# Test results reported in ChEMBL document CHEMBL3988442, “University of Dundee, Small-Polar-MMV Screening Library” (2021).
# Out of some 53,000 compounds screened, about 900 (1.7%) showed an effect of 50% or more. The full list was thinned out, with strong results kept by preference.
# Test system: Mycobacterium tuberculosis
# Assay: Cornell - Phenotypic assay to identify agents that inhibit growth of Mycobacterium tuberculosis
# Assay type: functional
# Design: scale not given: direction of the effect not stated beside the values
# Settings: 10 mM as filed; unlikely as a test dose
row,SMILES,Percent Effect [%]
1,CN1CCN(C(=O)CCn2ncc3ccccc32)CC(C(N)=O)C1 (stereo unspecified),40.84
2,COc1cccc([C@@H]2N[C@H](c3nccs3)Cc3ccsc32)c1OC,50.54
3,CNc1ccnc(NCC(=O)Nc2cc(C)ccc2OC)n1,-15.75
4,O=C(c1cc(C2CC2)on1)N1CCC(Oc2ncccc2Cl)CC1,82.03
5,CC(C)N1CCO[C@H]2CN(Cc3cc[nH]n3)C[C@H]21.O=C(O)C(F)(F)F.O=C(O)C(F)(F)F,-4.182
6,c1cncc(Cc2nnc3n2CCN(CC2CCOC2)CC3)c1 (stereo unspecified),8.69
7,COC1CCN(C(=O)CC(C)(C)C)CC(=O)N(C)c2ccccc21 (stereo unspecified),2.903
8,CCCN1C[C@H]2CC[C@@H]1CN(Cc1ccc(Cn3cccn3)cc1)C2,-2.42
9,COCCn1ccc(=O)c(OCC(=O)Nc2ccc(Br)cc2)c1C,27.51
10,CC(C)CCNC(=O)c1csc(NC2CC2)n1,27.3
11,Cc1cc(NC(=O)N2CCOC(C(N)=O)C2)ccc1Br (stereo unspecified),15.45
12,CCSCCNc1cc(C)nc2c(C)c(C)nn12,75.01
13,Cc1ccc(C)c(CNC(=O)NC(C)(C(=O)O)c2ccco2)c1 (stereo unspecified),50.37
14,CS(=O)(=O)N1CCN(Cc2ccc(F)cc2Br)CC1,31.68
15,Cc1ccsc1CN(Cc1ccccn1)CC(C)C,-11.16
16,CN1CCC(c2cc(CCO)ncn2)C1 (stereo unspecified),-9.182
17,O=C(NCC(Cc1cccc(F)c1)N1CCCC1=O)c1ccc(=O)[nH]n1 (stereo unspecified),14.14
18,CC(=O)N1CCOC(Cc2cccc(C(F)(F)F)c2)C1 (stereo unspecified),25.26
19,COC(=O)N1CCN2C[C@H](CO)[C@@H](c3ccccc3)[C@H]2C1,9.303
20,O=C(CC1COCCN1)N1CCC(N2CCc3ccccc3C2)CC1 (stereo unspecified),-14.32
21,CCOc1ccccc1C1=CCN(C(=O)C2CCN(C)C(=O)C2)CC1 (stereo unspecified),-20.28
22,CSc1ncccc1C(=O)NCC(c1ccco1)N(C)C (stereo unspecified),23

row,SMILES,Percent Effect [%]
1,COCCNc1ccc(CC2CCCN(C3CCCC3)C2)nn1 (stereo unspecified),39.43
2,CCCN1CCC(c2cc(CCOc3ccc(C(F)(F)F)cc3)[nH]n2)C1 (stereo unspecified),74.52
3,Cc1nn(CC(=O)N2CCN(c3ccc(F)cc3)CC2)c(C)c1Cl,-1.208
4,O=C(NC[C@@H]1CCCO1)c1cccnc1N1CCCC1c1ccccc1 (stereo partly specified),4.902
5,Cc1cnn(CC2CCCN2C(=O)CCc2nc3ccccc3[nH]2)c1 (stereo unspecified),16.22
6,Cc1nc(-c2cccc(N3CCC(N4CCCC4)CC3)c2)cs1,50.87
7,Cc1cc(C)n(C2CN(Cc3nc4cc(Cl)ccc4n3C)C2)n1,-28.71
8,CC1=C(C#N)C(=O)NC(=O)/C1=C\c1c(C)nn(-c2ccc(C)cc2)c1O,24.62
9,COc1cccc2c3c(c(=O)[nH]c12)CCC(C)(C)O3,14.12
10,Cc1cc2n(n1)CC(CNC1CCN(Cc3ccccc3C)CC1)CN2 (stereo unspecified),1.638
11,Cc1nc(C)n(CC2CCCN(CCOc3ccccc3F)C2)n1 (stereo unspecified),-21.82
12,COc1cc(CNCc2c(C)nn(C)c2N(C)C)ccc1C,13.2
13,Cc1nn(C)c(C)c1C1CCCN1CCCC#N (stereo unspecified),-3.092
14,CN(CCCc1cnn(C)c1)Cc1cc2n(n1)CCCNC2,18.02
15,CN1CCN(Cn2nc(-c3cccs3)ccc2=O)CC1,17.93
16,Cc1c(C(=O)N2CCN(c3ccccn3)CC2)n(C)c2ccc(Cl)cc12,56.67
17,CCN(CC)C(=O)c1ccc(NC(=O)CNc2ccc(Br)cc2F)cc1,-14.15
18,NC(=O)CN1CCC2(CC1)C[C@@H](O)[C@H](c1ccccc1)NC2=O,-49.18
19,Cc1cc(-c2cnc(N3CCOCC3)nc2-c2cccnc2C)on1,6.202
20,Cc1cnn(CC2CCCCN2C(=O)c2ccc3nncn3c2)c1 (stereo unspecified),-11.21
21,O=C(CCC(=O)N1CCC(Oc2ncccc2Br)CC1)c1ccccc1,95.35
22,CCc1nnc2n1CCN(C(=O)CN(C)C1CC1)C2,-12.51

row,SMILES,Percent Effect [%]
1,CC(=O)Nc1ccc(Oc2cc(C)nc(C3CCCNC3)c2)cc1.Cl (stereo unspecified),31.88
2,COc1ccc(C(=O)NC2CC2)c(OC)c1,29.69
3,Cc1cccc(NC(=O)N2CCC3(CCC(C(=O)N(C)C)O3)CC2)c1 (stereo unspecified),-3.897
4,CC(C)Oc1cccc(C(O)CNC(=O)Nc2cccs2)c1 (stereo unspecified),105
5,FC(F)c1nnc2ccc(N3CCC4(CCCCC4)C3)nn12,52.01
6,CCOc1cccc(COC(=O)c2cc(Cl)ccn2)n1,14.29
7,CCCN(CCc1ccccn1)C(=O)Cn1cc(C)cn1,6.805
8,Cc1cccc(CN2CCC3(CCN(Cc4ccccn4)C3)C2=O)c1.O=C(O)C(F)(F)F.O=C(O)C(F)(F)F (stereo unspecified),1.967
9,CCn1nc(C)cc1C(=O)NCc1cc(N(C)C)nc2ccccc12,34.42
10,CC1c2cc(F)ccc2CCN1C(=O)c1[nH]c(=O)[nH]c(=O)c1N (stereo unspecified),102.8
11,CCCn1nnc(NCc2cc(Br)cc(Br)c2OC)n1,40.71
12,Cc1nn(C)c(N(C)C)c1CNC(C)COc1cccc(F)c1 (stereo unspecified),24.93
13,COCCn1ccc2c(C(=O)Nc3nc4c(s3)CCC4)cccc21,15.95
14,CSc1[nH]c(=O)c(C(=O)N2CCCC2c2cccs2)cc1C#N (stereo unspecified),17.36
15,Cc1cccc2c1cnn2CCC(=O)NCc1csc(C2CC2)n1,28.59
16,Cn1ccc(-c2cc(C(=O)N3CCC(C(N)=O)CC3)c3ccccn23)n1,11.2
17,N#Cc1nccnc1N1CCC(Cc2ccccc2)C1 (stereo unspecified),17.71
18,CC(=O)NCCNC(=O)Nc1ccc(Br)cc1C(C)C,-45.7
19,Cc1cc(N2CCCC2c2nnc3n2CCCCC3)nc(N)n1 (stereo unspecified),-31.59
20,Cc1ccc(-c2cc(N)c(=O)n(CC(=O)NCC3CC3)n2)s1,90.74
21,CC(=O)c1cccc(NC(=O)Cn2cc(I)cn2)c1,18.59
22,O=C(Cc1cccs1)N1CC[C@H]2[C@@H]1CCC(=O)N2c1cccnc1.O=C(O)C(F)(F)F,4.016

row,SMILES,Percent Effect [%]
1,Cc1nc(Nc2cnccn2)cc(C2CCN(c3ncccn3)C2)n1 (stereo unspecified),-14.64
2,C1CC(CN2C[C@@H]3C[C@@H](c4nnc(C5CC5)o4)O[C@@H]3C2)C1,-19.97
3,O[C@@H]1C[C@H]2CN(Cc3ccsc3)[C@@H](Cc3ccccc3)CN2C1,57.45
4,O=C(CCn1cc(Cl)cn1)N1CCN(CC2CC2)[C@@H]2CS(=O)(=O)C[C@@H]21,-27.81
5,O=C(Cn1cc(Cl)cn1)NCCN1CCC(O)(c2ccc(F)cc2)CC1,36.23
6,Cc1noc(C)c1C(=O)N1CCCC1(C)C(=O)NC1CCCC1 (stereo unspecified),-3.819
7,CCc1c(O)nc(SCC(=O)N(CC)CC)n(C(C)CC)c1=O (stereo unspecified),4.731
8,Cc1ccc(CN(CC(=O)NCC2CCOC2)c2ccc(F)cc2)o1 (stereo unspecified),104.7
9,CCN(CC)c1ccc(NS(=O)(=O)c2cccnc2)cn1,24.54
10,COCCCNC(=O)N1CCN(C(=O)c2nsc3ccccc23)CC1,12.5
11,Cc1ccc(NS(=O)(=O)c2cnn(Cc3ccccc3)c2)c(C(=O)O)c1,-25.98
12,Cc1ccc(OCCCNC(=O)C2(C)CC(=O)N3C=CC=CC3=N2)cc1 (stereo unspecified),45.74
13,N#Cc1ncn(CC(=O)Nc2cc(Cl)ccc2F)n1,104.7
14,CC(C)Nc1oc(-c2ccc(S(=O)(=O)N(C)C)o2)nc1C#N,-45.52
15,CCn1nc(C)c(CNC(=O)c2nnc3ccccc3n2)c1C,7.838
16,CC(C)OCCC(=O)NS(=O)(=O)N1CCOc2ccccc21,29.29
17,OC(CN1CCC(c2ccn[nH]2)CC1)c1ccccc1F (stereo unspecified),11.88
18,Cl.NC(Cc1nc(-c2ccccc2)no1)c1ccccc1 (stereo unspecified),19.6
19,CCCC(=O)N(CCCN1CCOCC1)c1nc2c(F)cccc2s1.Cl,7.328
20,O=C(c1cc(C2CC2)[nH]n1)N1CCN(Cc2ccc(Cl)cc2)CC1,-11.68
21,O=C1CC(c2ccccc2Br)c2sc(N3CCOCC3)nc2N1 (stereo unspecified),44.02
22,CCCc1cc(=O)[nH]c(-n2nc(C3CC3)cc2N)n1,107.6

row,SMILES,Percent Effect [%]
1,N#CC1COCCN1C(=O)c1ccc2[nH]ccc2c1 (stereo unspecified),10.98
2,Cn1cnc(CN2Cc3nccn3CC2c2ccccc2)c1 (stereo unspecified),25.78
3,CNC(=O)N1CCC(=Cc2ccccc2)CC1,50.2
4,CN(C)C(=O)C1CN(c2ccncn2)CCN(C2CCOCC2)C1 (stereo unspecified),-28.59
5,CC(C)C(NC(=O)c1cnc(N2CCOCC2)nc1)c1cccs1 (stereo unspecified),69.04
6,COCc1nc(C(=O)N2CCCC(n3cccn3)C2)cs1 (stereo unspecified),67.19
7,CCN(CC1CCCO1)C(=O)Nc1cccc(N2CCOCC2)c1 (stereo unspecified),5.45
8,CCOC(C)c1nc(Cn2cccn2)cs1 (stereo unspecified),9.263
9,CC(C)Cc1noc(-c2ccc(NCc3noc(C(C)C)n3)nc2)n1,44.87
10,O=C(NCCc1c[nH]c2ccc(F)cc12)C1(n2cnnn2)CCCCC1,65.5
11,COCCc1noc(C2CCN(C(=O)Nc3cccs3)CC2)n1,17.42
12,Cn1ncc2c1NC(=O)CC2c1ccccc1Cl (stereo unspecified),-9.252
13,Cc1nc(CN2CCCC(NCc3sccc3C)C2)no1 (stereo unspecified),-19.65
14,O=C(O)c1ccnc2c(Br)cccc12,13.48
15,COc1ccc(CN2CCC3(CCCN(C)C3=O)C2)c(OC)c1C (stereo unspecified),52.12
16,Cc1ccc(-c2nnc(CN3CCn4c(nnc4C4CC4)C3)o2)cc1,2.899
17,O=C(c1cc(-c2cccs2)cs1)N1CCSCC1,48.33
18,Cc1ccc(CN(CCN(C)C)Cc2c(C)nc3sccn23)o1.O=C(O)CC(O)(CC(=O)O)C(=O)O,26.14
